Compound activity: PubChem BioAssay, National Center for Advancing Translational Sciences (NCATS)
Shown are actives, neighbours in structure and some others; about 12% of the full set was active somewhere.
Sfp inh = inhibitors of Bacillus subtilis Sfp phosphopantetheinyl transferase; Q9F4F7; Biochemical Sfp PPTase activity, qHTS; Potency, µM, for inactives: largest response in the series, negative = inhibition, actives largely listed as inhibitors; 310,000 compounds, 3.5% hits;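 also: the enzyme is Sfp with the accession as filed and its product quenches rhodamine fluorescence; 0% = enzyme reaction without inhibitor and -100% = no enzyme wells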
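Reaction rates are the 30-min fluorescence difference (ex 525, em 598 nm) in wells containing 15 nM Sfp, 5 uM rhodamine-CoA and 12.5 uM BHQ-2-YbbR at pH 7.6 with 10 mM MgCl2.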
BAZ2B block = blocks human BAZ2B; Potency, µM (titrated, usually from 114 µM), for inactives: top-dose activity change, negative = inhibition, hits mostly inhibitors; AlphaScreen BAZ2B-H3K14Ac peptide displacement; 360,000 compounds, 4.4% hits; also: % is scaled to controls: 0 for no effect and ±100 for the full control effect; nearly all actives have a fitted effect of over 60% in size
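BAZ2B (50 nM) with biotin-H3(5-23)K14Ac peptide (50 nM) in PBS pH 7.4, 0.01% Tween-20, preformed 30 min, then compound 30 min at room temperature; top concentration 110uM. AlphaScreen streptavidin donor/nickel chelate acceptor beads (10 ug/mL final), 20 min dark, signal read.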
PLK1 PBD block = PLK1 (human) polo-box domain binding inhibition. P53350. Plk1 PBD binding of FITC phosphopeptide, fluorescence polarization. Potency, µM, for the others: max response, negative = inhibition, usual class: inhibitors. 360,000 compounds, 2.8% hits. AID 720504; also: series mostly up to about 57 µM; % is scaled to controls: 0 for no effect and ±100 for the full control effect; nearly all actives have a fitted effect of over 65% in size
HP1b chromo inh = blocks HP1-beta chromodomain binding to methylated histone tails; 390,000 compounds, 0.56% hits; AlphaScreen HP1-beta / biotin-H3K9me3 peptide binding; P83916; Potency, µM (series often up to 114 µM), without a hit: at the top dose activity change, negative = inhibition, actives largely listed as inhibitors; also: nearly all actives have a fitted effect of over 70% in size
Target sequence (P83916 whole entry, looked up): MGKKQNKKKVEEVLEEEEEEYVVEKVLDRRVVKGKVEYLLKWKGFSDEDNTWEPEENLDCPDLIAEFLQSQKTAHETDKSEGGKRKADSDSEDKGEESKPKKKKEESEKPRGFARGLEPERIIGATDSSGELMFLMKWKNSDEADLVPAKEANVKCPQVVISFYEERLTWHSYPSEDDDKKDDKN
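AlphaScreen: HP1-beta (50 nM) preformed 30 min with biotin-H3(1-18)K9me3 peptide (50 nM) in PBS pH 7.4, 0.01% Tween-20. Compound added for 30 min at RT, then streptavidin donor/nickel chelate acceptor beads (10 ug/mL) for 30 min.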
G9a block = blocks human histone lysine methyltransferase G9a; Q96KQ7; 350,000 compounds, 8.8% hits; G9a H3K9 monomethylation, AlphaScreen, 2 h; AID 504332; Potency, µM (titrated, usually from 102 µM), inactives show at the top dose activity, negative = inhibition, hits mostly inhibitors; also: % is scaled to controls: 0 for no effect and ±100 for the full control effect; nearly all actives have a fitted effect of over 75% in size
Target sequence (Q96KQ7 913-1193 limits assumed): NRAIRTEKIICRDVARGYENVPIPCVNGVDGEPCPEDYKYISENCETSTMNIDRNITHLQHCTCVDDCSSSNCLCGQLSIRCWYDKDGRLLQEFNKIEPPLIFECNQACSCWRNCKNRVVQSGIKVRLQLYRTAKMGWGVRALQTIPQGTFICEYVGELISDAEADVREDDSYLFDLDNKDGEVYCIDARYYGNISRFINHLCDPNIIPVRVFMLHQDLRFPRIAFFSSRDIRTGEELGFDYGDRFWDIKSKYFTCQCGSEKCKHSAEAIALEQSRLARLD
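Chemiluminescent proximity detection of H3K9 monomethylation, read after 10 min bead incubation in the dark. Reaction: 20 nM G9a, 500 nM biotin-H3K9 peptide, 20 uM SAM cofactor, 2 h, room temperature, following 15 min enzyme-compound preincubation.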
JMJD2A Tudor = inhibitors of human JMJD2A Tudor domain. AlphaScreen JMJD2A-Tudor / H3K4me3 peptide binding. Potency, µM (series often up to 114 µM), for inactives: top-dose activity change, negative = inhibition, actives largely listed as inhibitors. 390,000 compounds, 4.4% hits. AID 504339; also: % is scaled to controls: 0 for no effect and ±100 for the full control effect; nearly all actives have a fitted effect of over 50% in size
* = called active by the depositor; ? = inconclusive; . = no result shown; [ ] = dose if it differs, or a comment. Calls follow the shape of the dose curve; as a rule, active = well fitted curve in the direction sought with a large enough effect; inconclusive = small, poorly fitted or top-dose-only effect, or another doubt; inactive = no such curve, though single readings can be large; an effect the other way counts as inactive or inconclusive. Potency is read from the fitted curve at half-maximal effect.

SMILES	Sfp inh	BAZ2B block	PLK1 PBD block	HP1b chromo inh	G9a block	JMJD2A Tudor
O=C(O)C1Nc2ccccc2C2C=CCC12 (centres undefined)	.	.	.	11µM*	.	3.5µM*
CC1CCCC(C)N1C(=O)CSc1nc(N)cc(N)n1 (centres undefined)	7%	-13%	-6%	?	13%	?
O=[N+]([O-])c1cccc(-c2ccc(C(=S)N3CCN(c4ccc(F)cc4)CC3)o2)c1	-4%	35µM*	-15%	?	?	?
CCOC(=O)c1c(C)sc(-c2c(-c3cccc(Cl)c3)[nH]c3c2c(=O)n(C)c(=O)n3C)c1O	.	?	.	23%	?	?
O=C(NNC(=O)c1cc(-c2ccco2)nc2ccccc12)c1ccccc1	20µM*	-15%	-8%	22%	.	-18%
O=C(NC1CCCCCC1)C1c2ccccc2C(=O)N1Cc1ccc(F)cc1 (centres undefined)	.	16%	.	67%	24%[59 µM]	-4%
O=C(CCN1CCN(c2ccccc2F)CC1)Nc1ccccc1F	9%	2%	-8%	14%	20%	-1%
CCOc1ccc(CNC(=O)c2ccc(-c3nc(CSc4ccc(C)cc4)c(C)o3)cc2)cc1	.	-3%	.	24%	?	1%
O=C(O)C1CCC(=O)N1C(=O)OCc1ccccc1 (centres undefined)	11%	18%	-8%	38%	71µM*	-1%
CCn1c(=O)n(CC)c2cc(N3CCCC3)c(NC(=O)c3ccc(C)cc3)cc21	1%	?	3%	-9%[57 µM]	56µM*	?
O=C(C[n+]1ccccc1)N/N=C/c1cc(Br)ccc1F	.	71µM*	-8%	28%	-3%[12.7 µM]	?
Cc1nc2ccc(S(=O)(=O)N(C)CC(=O)NCc3ccc(N(C)C)cc3)cc2s1	14%	?	-28%	-25%	50µM*	?
CCOC(=O)CSc1ccc(S(=O)(=O)N2CCCCC2)cc1[N+](=O)[O-]	2%	?	-13%	-6%	-14%	?
C=CCNC(=S)/N=c1/ccccn1C	-29%	-14%	-5%	17%	35µM*	4%
CCNC(=S)N1CCN(c2ccc([N+](=O)[O-])cc2)CC1	2%	-25%	30µM*	-23%	-1%	-18%[11.4 µM]
C=C(C)[C@@H]1CC=C(CO)CC1	.	.	?	19%	.	-19%
Cc1ccc(C(=O)NNC(=O)CCC(=O)Nc2cccc(Cl)c2C)cc1	79µM*	-7%	1%	31%	7%	-1%
CC(C)c1ccc(NNC(=O)C2CCC2)cc1	-2%	-14%	-2%	37%	7.1µM*	?
Brc1ccc(-c2nc3ccccn3c2Nc2ccc3c(c2)OCCO3)o1	.	.	.	9%	?	-18%
COc1ccc(Cl)cc1C(=O)Nc1ccc2oc(-c3ccc(C(C)(C)C)cc3)nc2c1	.	2%	.	12%	2%[59 µM]	-11%
CCn1c(/C=C/c2ccccc2Cl)nc2ccccc2c1=O	-11%	-4%	-7%	64%	-28%[2.33 µM]	-7%
Cc1c(NC(=O)OCCNC(=O)Nc2ccccc2)sc(=S)n1C	-24%	-3%	?	-22%	?	-8%
COc1c(C)cc(Br)cc1C(=O)NC(=S)Nc1ccc(Cl)c(C(=O)O)c1	-16%	-2%	17µM*	18%	50µM*	-20%
CCCN1CCC(=O)N(CCSc2ccc(NC(C)=O)cc2)CC1	6%	11%	-1%	42%	17%[59 µM]	-3%
CN(C(=O)COC(=O)c1cc(S(=O)(=O)N2CCOCC2)ccc1F)C1CCS(=O)(=O)C1 (centres undefined)	.	12%	-5%	14%	-3%	-1%
SMILES	Sfp inh	BAZ2B block	PLK1 PBD block	HP1b chromo inh	G9a block	JMJD2A Tudor
Cc1cc(C)c2sc(N(CCCN(C)C)C(=O)c3ccc(S(=O)(=O)N(C)C4CCCCC4)cc3)nc2c1	.	?	5%	?	35µM*	?
CC1CCCCN1C(=O)COC(=O)CSc1ccc(C(N)=O)cc1[N+](=O)[O-] (centres undefined)	.	.	-11%	45%	.	-2%
O=C(NCc1ccco1)c1cccc2c1C(=O)c1ccc(/C=C/c3ccccc3)cc1S2(=O)=O	.	.	?	?	.	40µM*
Cc1ccc(N/N=C2\CC(=O)c3ccccc32)cc1Cl	-14%	11µM*	.	.	.	.
Cc1ccc(S(=O)(=O)/C(C#N)=C/c2c(N3CC(C)OC(C)C3)nc3c(C)cccn3c2=O)cc1 (centres undefined)	-2%	-7%	1%	9%	-31%[59 µM]	8%
Cc1c(C(=O)Nc2ccccc2-c2ccccc2)cccc1[N+](=O)[O-]	14%	7%	0%	35%	7%[59 µM]	-14%
O=S(=O)(c1cccc2cccnc12)N1CCCCC1	4%	0%	4%	17%	.	-5%
CC(C)N1C(=O)CC(Nc2cccc3cccc(N)c23)C1=O (centres undefined)	-11%	?	?	-23%	45µM*	?
COc1ccc2c3c(ccc2c1)C(=O)/C(=C/O)CC3	.	.	4.2µM*	35µM*	.	7.9µM*
COc1ccc(/C=N/Nc2ccc(C(F)(F)F)cc2[N+](=O)[O-])cc1O	-3%	?	?	?	?	89µM*
O=C1/C(=C/c2ccc(C(=O)O)cc2)CCC/C1=C\c1ccc(C(=O)O)cc1	-26%	3%	-11%	33%	-44%[59 µM]	-11%
Cc1nn(-c2ccccc2)c(C)c1S(=O)(=O)O	24%	?	-4%	22%	45µM*	-18%
CCOc1cc(N2CCOCC2)c(OCC)cc1NC(=O)CSc1ncccn1	0%	-27%	?	-25%	40µM*	-18%
CC(C)CC(=O)Nc1nnc(S(=O)(=O)N2c3ccccc3CC2C)s1 (centres undefined)	5%	?	1%	38%	-1%	?
CC(=O)Nc1ccc(N=Nc2c(C)[nH]n(C(N)=S)c2=O)cc1	40µM*	-11%	?	8%	45µM*	-27%
c1ccc2c(c1)OCCOCCOCCOCCOCCOc1ccccc1OCCOCCOCCO2	13%	-1%	-2%	25%	?	-6%
Oc1cccc(Nc2cc(-c3ccccc3)ncn2)c1	.	50µM*	.	31%	?	-35%
CCCc1ccc(OCC(O)CN2CCN(c3ccccn3)CC2)cc1 (centres undefined)	12%	?	-13%	5%	50µM*	?
CC1(C)CC2(CC(c3ccccc3F)c3ccc(O)c(O)c3O2)NC(=S)N1 (centres undefined)	8.9µM*	45µM*	19µM*	?	.	40µM*
Cc1ccc(-c2csc(N(CCO)CCCn3c(C(F)(F)F)nc4cc(C(F)(F)F)ccc43)n2)cc1	-4%	?	-17%	4%	25µM*	-35%
